# Assay results as given in PubChem BioAssay AID1851 (National Center for Advancing Translational Sciences (NCATS), 2009).
# The campaign covered roughly 16,000 compounds. About 5,800 (36%) were called active. Roughly 23% stayed inconclusive and do not appear here. The list shows a part of the results. A number with no mark means an inactive call. The call rests on the fitted dose curve; in most records, active means well fitted curve in the direction sought with a large enough effect; inconclusive means small, poorly fitted or top-dose-only effect, or effect the other way; inactive means no such curve, though single readings can be large or run the other way.
# Biological target: Cytochrome P450 2C19 (Homo sapiens) (UniProt P33261)
# Assay: Cytochrome panel assay with activity outcomes
# Settings: recombinant CYP, pro-luciferin dealkylation, luminescence, p450-cyp2c19; series mostly up to 57.1 µM; activity, negative = inhibition: at the top concentration
# On the % scale 0 is the no-effect control and ±100 the full control effect.
# Sequence of Cytochrome P450 2C19 (Homo sapiens) (P33261 whole entry, looked up): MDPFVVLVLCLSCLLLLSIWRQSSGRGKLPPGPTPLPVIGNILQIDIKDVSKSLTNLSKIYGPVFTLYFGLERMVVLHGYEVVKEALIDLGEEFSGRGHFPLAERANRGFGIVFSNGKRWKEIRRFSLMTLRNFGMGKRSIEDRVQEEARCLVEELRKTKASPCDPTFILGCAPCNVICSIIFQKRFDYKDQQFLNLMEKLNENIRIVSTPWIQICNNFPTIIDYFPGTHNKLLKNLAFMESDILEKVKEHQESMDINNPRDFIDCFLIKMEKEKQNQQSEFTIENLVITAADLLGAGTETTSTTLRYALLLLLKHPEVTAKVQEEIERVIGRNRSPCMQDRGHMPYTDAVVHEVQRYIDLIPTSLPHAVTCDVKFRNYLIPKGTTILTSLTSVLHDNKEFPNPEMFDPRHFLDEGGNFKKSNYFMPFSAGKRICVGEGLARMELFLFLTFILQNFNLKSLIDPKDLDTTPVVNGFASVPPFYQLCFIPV
Structure (SMILES),"activity, negative = inhibition",AC50
CN(C)c1nc(-c2ccccc2C(F)(F)F)nc2ccccc12,-29.3%,
CCn1c(SCC(=O)NC(=O)NCc2ccco2)nnc1-c1cccs1,,14.1 µM (active)
O=C(CCN1CCN(c2ccccc2F)CC1)Nc1ccccc1F,,4.47 µM (active)
CCCC1(C(=O)OC)C=C2C(=C(C)C(=O)C2C)CN1 (stereo not drawn),-44.1%,
CN(C)c1ccc(-c2cncnc2N(C)Cc2ccco2)cc1,,0.251 µM (active)
O=C(Nc1ccccc1)N1CCSc2cc(Cl)ccc21,,0.794 µM (active)
CC(C)C[C@H](NC(=O)[C@@H](O)[C@H](N)Cc1ccccc1)C(=O)O,-31.5%,
O=C(Nc1cccnc1Cl)C1c2ccccc2Oc2ccccc21,,0.794 µM (active)
COc1cccc2cc3c(=O)oc4ccccc4c3nc12,,3.98 µM (active)
COc1ccc(C)cc1NC(=O)CN1CCN(S(=O)(=O)c2ccc(F)cc2)CC1,,2.82 µM (active)
Cc1[nH]nc(-c2ccc(OCc3cnn(-c4ccccc4)c3)cc2O)c1Oc1ccccc1F,,1.78 µM (active)
CC(=O)Nc1ccc2c(c1)OCCOCCOc1cc(NC(C)=O)ccc1OCCOCCOCCO2,-22.4%,
S=C(Nc1ccc2cn[nH]c2c1)Nc1ccc2cn[nH]c2c1,,1 µM (active)
O=C(Cc1ccccc1)NCCSCc1ccc(Cl)cc1,,2.24 µM (active)
S=C(S)NCCCn1ccnc1,-30% [at 11.4 µM],
O=C(O)c1nnsc1-c1ccc(-c2snnc2C(=O)O)cc1,-40.8% [at 11.4 µM],
CC(=O)OC[C@@H]1O[C@@H](O/N=C2/C[C@@H](O)[C@@H](O)[C@@H]3[C@H]4C(=O)N(c5ccc(F)cc5F)C(=O)[C@@H]4CC[C@@H]23)[C@H](OC(C)=O)[C@H](OC(C)=O)[C@@H]1OC(C)=O,51.5% [at 11.4 µM],
Cc1nn(C)cc1CNC(=O)CCC(=O)O,-3.78%,
C[C@@H]1C[C@H]2[C@H]3C[C@@H](F)C4=CC(=O)C=C[C@]4(C)[C@@]3(Cl)[C@@H](O)C[C@@]2(C)[C@@H]1C(=O)COC(=O)C(C)(C)C,-30.8% [at 25.6 µM],
CC(=O)OC[C@@H]1O[C@H](C/C=N\O[C@@H](C)CN2CCCCc3nc(C)c(C)cc32)C=C[C@@H]1OC(C)=O,34.1% [at 11.4 µM],
Cc1cc2nc(SCCOC(=O)Nc3ccc(Cl)cc3)nc(C)c2cc1C,,0.794 µM (active)
CN1[C@@H]2CC[C@H]1CC(OC(=O)c1c[nH]c3ccccc13)C2 (stereo partly drawn),,inactive
Cc1ccc2c(c1)N[C@H](c1ccc(C(=O)O)cc1)c1cccn1-2,-26.9% [at 11.4 µM],
N[C@@](CCc1ccccc1)(C(=O)O)c1ccccc1,-19.5% [at 11.4 µM],

Structure (SMILES),"activity, negative = inhibition",AC50
Fc1cc2nc(-c3ccncc3)[nH]c2cc1F,,7.08 µM (active)
CCn1c2ccccc2c2cc(N=C3SC(CC(=O)Nc4ccccc4)C(=O)N3C)ccc21 (stereo not drawn),,2 µM (active)
Clc1ccc(SCc2cc(-c3ccccc3)no2)cc1,,1.12 µM (active)
CCOC(=O)C1CCN(C(=O)C2CCN(c3nc4ccc(OC)cc4s3)CC2)CC1,,11.2 µM (active)
C#CCCCO/N=C1/C[C@@H](O)[C@@H](O)[C@@H]2[C@@H]3C(=O)N([C@@H](C)c4ccccc4)C(=O)[C@H]3CC[C@@H]12,-27.9% [at 11.4 µM],
CCOC(=O)c1c2ccc(OCC(=O)N/N=C/c3ccc(Cl)cc3)cc2n2ccccc12,,2.51 µM (active)
COc1cccc(-c2nc(NC3CCNCC3)c3ccccc3n2)c1,8.48%,
COc1ccc(O[C@H]2C=C[C@@H](c3ccccc3)O[C@H]2COC(=O)CC/C(C)=N\O[C@@H](C)CN2CCCc3nc(C)c(C)cc32)cc1,,3.16 µM (active)
OCCNc1ncnc2nc[nH]c12,10.2% [at 11.4 µM],
COc1cc(C)cc(OC)c1/C=C\C(=O)O,-0.542% [at 11.4 µM],
CCCC(=O)Nc1c2c(nn1-c1ccc(C)cc1C)CSC2,,8.91 µM (active)
O=C(c1cccc(F)c1)N1CCC2(CC1)CCN(c1cccc(-c3ccccc3)c1)CC2,-26.8%,
O=C(c1csnn1)N1CCC2(CC1)CN(c1ccccn1)C2,-34%,
Cc1cc2c(nc1C)CCCCN2C[C@H](C)O/N=C\[C@@H](C)[C@H](OCc1ccccc1)C(C)C,-20.8% [at 11.4 µM],
CC(C)N(CCC(=O)c1ccc2ccccc2c1)Cc1ccccc1,4.32%,
O=C1CCCN1CC(O)CS(=O)(=O)c1ccccc1 (stereo not drawn),-6.21%,
Cc1ccc(S(=O)(=O)N(CC(=O)NCCC2=CCCCC2)Cc2ccccc2F)cc1,,4.47 µM (active)
S=C(NCc1ccco1)N1CCN(Cc2ccco2)CC1,,15.8 µM (active)
COc1cc2c(cc1NC(=O)Nc1ccccc1)oc1ccccc12,,3.55 µM (active)
CC1(C(=O)CSc2nc3ccccc3s2)CCC(=O)O1 (stereo not drawn),,11.2 µM (active)
CCOc1ncccc1C(=O)OCC(=O)Nc1cc(C)ccc1C,,5.01 µM (active)
CC(C)=CCC/C(C)=C/CO/N=C1/C[C@@H](O)[C@@H](O)[C@@H]2[C@@H]3C(=O)N(C(C)(C)C)C(=O)[C@H]3CC[C@H]12,12.2% [at 11.4 µM],
O=C(Nc1ccc(Nc2ccc3c(c2)C(=O)c2ccccc2C3=O)c2c1C(=O)c1ccccc1C2=O)c1ccccc1,-23.9% [at 11.4 µM],
COc1ccc(NC(=O)N2CC[C@@]3(CCCN(C(=O)c4cc(C(F)(F)F)cc(C(F)(F)F)c4)C3)C2)cc1,,inactive
